Molecules are shown by their SMILES.

The first experiment has as its system Human papillomavirus type 1a protein E7 (residues 44-93). Description: HPV1a E7 fragment binders on microarrays, primary screen, biochemical, small-molecule microarray, residues 44-93, 635 nm fluorescence (AID 1108).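 Further: E7 fragment applied at 1 µg/mL in TBST for 1 h at 4 C; score combines spot fluorescence with its signal to noise ratio.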 The following applies: small-molecule microarray binding, fluorescence 635 nm; higher = more signal.
As to `COCCOC(=O)N1C(=O)[C@@]2(c3cc(C#CCC(C(=O)OC)C(=O)OC)ccc31)[C@H](C(=O)Nc1nc3ccccc3s1)[C@H]1C(=O)O[C@H](c3ccccc3)[C@H](c3ccccc3)N1[C@@H]2c1ccc(OCCO)cc1`, the composite z-score was 0.783.

Consider `CCCCCCc1nc(Cc2cc(OC)c(OC)c(OC)c2)cc2c1[Si](C(C)C)(C(C)C)O[C@H]2c1ccccc1`, for which the composite z-score was determined as 0.192.

Regarding `COC(=O)c1cccc([C@H]2OC(=CC(=O)OC(C)C)C[C@@H](c3cccc(C(=O)OC)c3)O2)c1`, the composite z-score is 1.43.

The compound `C=CC[C@]1(C(=O)NCC(O)CO)COC(c2ccc(OCCCO)cc2)=N1` (some centres undefined) returned a composite z-score of -0.683.

`COC(=O)[C@@]1(Cc2ccccc2)[C@H]2c3cc(C(=O)N(C)C)n(Cc4ccc(C(F)(F)F)nc4)c3C[C@H]2CN1C(=O)c1ccccc1` showed a composite z-score of 1.49.

On to `CCCNC(=O)[C@@]1(c2ccc([N+](=O)[O-])cc2)CC(=O)N(C(C)C)[C@@H]1c1ccc(CO)cc1`, for which the composite z-score was -0.603.

`C[C@@H]1NC(=O)C([C@@H](C)OCc2ccccc2)NC(=O)[C@@]23C(=O)N[C@@H](Cc4ccccc4)C2[C@H](C)[C@@]2(C)O[C@H]2C3/C=C/C/C=C\CNC1=O` (some centres undefined) yielded a composite z-score of -0.663.

For `CCOC(=O)C1=C[C@@H](C(C)(C)C)N(S(=O)(=O)c2ccc(C)cc2)[C@H]1c1ccc(C#N)cc1`, the composite z-score worked out at 1.41.

Test system in another experiment: not listed separately
Description: modulators of HCV replicon luciferase signal, primary screen, HCV replication inhibitor project, Huh7 cells, luciferase reporter (AID 1109).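 Further: huh7 hepatoma cells harbouring a luciferase neomycin HCV replicon reporter; luciferase luminescence as measure of HCV replicon replication; test concentration not given here.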 The following applies: 48 h, higher = more signal.
With `C=C1C(=O)C=C2CN(C(=O)c3ccccc3)[C@@](Cc3ccc(OC)cc3)(C(=O)OC)[C@@H]12`, the z-score was -2.72.

`COC(=O)[C@@]1(Cc2ccc(F)cc2)[C@H]2c3cc(C(=O)N(C)C)n(C)c3C[C@H]2CN1C(=O)c1ccccc1` registered a z-score of -0.275.

In the case of `COCCCNC(=O)[C@@]1(CCS(=O)(=O)c2ccccc2)COC(c2ccc(OCCCO)cc2)=N1`, the z-score was -0.46.

On to `CO[C@H]1O[C@H](CO)[C@@H](OC(=O)Nc2ccc3c(c2)OCO3)[C@H](OC(=O)Nc2ccccc2-c2ccccc2)[C@H]1OC(=O)Nc1ccccc1-c1ccccc1`, for which the z-score was -3.79.

Consider `NC(=O)N1C(=O)C2C(C1=O)C1C=C(CCCO)C2C(C2CC2)N1Cc1sc2ccccc2c1Cl` (centres undefined), for which the z-score was -1.63.

As for `C=CC[C@@]1(C(=O)OC)N=C(c2ccc(OCCCO)cc2)O[C@@H]1c1ccccc1N=[N+]=[N-]`, the z-score is -0.992.

`C=CCC(OC(C)=O)[C@@H]1[C@@H](N(Cc2ccc(-c3ccccc3)cc2)C(=O)c2cccc3ccccc23)c2cc(OCCCO)ccc2N1C(=O)Cc1ccc(OC)cc1` (some centres undefined) had a z-score of -0.235.

With `CCOc1cc(C(O)C2C=CC3C(=O)N(c4ccccc4)C(=O)C3N2Nc2ccccc2F)ccc1O` (centres undefined), the z-score is -0.299.

`C=CCC(OC(C)=O)[C@@H]1[C@@H](N(Cc2cc3ccccc3o2)C(=O)c2cccc3ccccc23)c2cc(OCCCO)ccc2N1C(=O)c1ccc2ccccc2n1` (some centres undefined): the z-score amounted to 0.0107.

`COc1ccc(C(O)C2C=CC3C(=O)N(C)C(=O)C3N2N(c2ccccc2)c2ccccc2)cc1` (centres undefined) displayed a z-score of -0.336.

Take `O=C1O[C@@H](c2ccccc2)[C@@H](c2ccccc2)N2[C@@H](c3ccc(OCCO)cc3)[C@]3(C(=O)Nc4ccc(C#CC5(O)CCCCCC5)cc43)[C@@H](C(=O)Nc3nc4ccccc4s3)[C@H]12`: the z-score is -2.29.

The compound `COCCOC(=O)N1C(=O)[C@@]2(c3cc(C#CCCO)ccc31)[C@H](C(N)=O)[C@H]1C(=O)O[C@H](c3ccccc3)[C@H](c3ccccc3)N1[C@@H]2c1ccccc1OCCO` had a z-score of -2.12.

In the case of `CC1CC/C=C\[C@H]2OC34C=CCN(C(C)(C)C)C(=O)[C@H]3N(CCCO)C(=O)[C@@H]4C2C(=O)O1` (some centres undefined), the z-score is -0.751.

On to `COc1ccc([Si](C)(C)[C@H]2[C@H](CC(=O)N3Cc4ccccc4C[C@H]3CO)O[C@@]3(C(=O)N(C)c4ccccc43)[C@@H]2C)cc1`, for which the z-score is -4.34.

For the compound `Cc1ccc(S[C@]2(C(=O)NCCCN(C)C)CC(=O)N(C3Cc4ccccc4C3)[C@@H]2c2ccc(CO)cc2I)cc1`, the z-score is -2.83.

In turn, `O=C1O[C@H](c2ccccc2)[C@H](c2ccccc2)N2[C@H]1[C@@H](C(=O)N1CCN(c3ncccn3)CC1)[C@]1(C(=O)Nc3ccc(C#CCCO)cc31)[C@H]2c1ccc(O)cc1` gave a z-score of -1.38.

`[N-]=[N+]=Nc1ccccc1C[C@]1(C(=O)N2CCOCC2)N=C(c2ccc(OCCCO)cc2)O[C@H]1c1ccccc1N=[N+]=[N-]` gave a z-score of -2.23.

`COc1ccc(C(=O)Nc2ccc(CN3C(=O)[C@@]4(O[C@@H](CCn5cc(CCO)nn5)[C@H]([Si](C)(C)c5ccc(OC)cc5)[C@H]4C)c4ccccc43)cc2)cc1` showed a z-score of -5.11.

For `NC(=O)NCC#Cc1ccc2c(c1)[C@]1(C(=O)N2)[C@H](c2ccc(OCCO)cc2)N2[C@H](c3ccccc3)[C@H](c3ccccc3)OC(=O)[C@H]2[C@@H]1C(=O)NC[C@H](O)c1ccccc1`, the z-score was -1.27.

`O=C1[C@H]2C=C(I)[C@H](C[C@@H]2c2ccccc2)[C@@]12CO2` returned a z-score of -3.6.

In turn, `CC(C)NC(=O)[C@@H]1c2ccccc2C(=O)N(Cc2ccc(OC(F)(F)F)cc2)[C@H]1c1ccc(CO)cc1` yielded a z-score of -0.779.

Compound `COc1ccc([Si](C)(C)[C@H]2[C@H](CC(=O)N3Cc4ccccc4C[C@H]3CO)O[C@@]3(C(=O)N(c4ccccc4)c4ccccc43)[C@@H]2C)cc1` yielded a z-score of -3.46.

For `CC(C)(C)N1CC=CC23O[C@@H]4/C=C\CCCOC(=O)C4[C@H]2C(=O)N(CCCO)[C@@H]3C1=O` (some centres undefined), the z-score worked out at 0.0578.

The compound `O=C1C2C=CC(C(O)c3ccc([N+](=O)[O-])cc3)N(Nc3ccccc3F)C2C(=O)N1c1ccccc1` (centres undefined) yielded a z-score of -0.288.

The compound `COc1ccccc1CN1C(=O)c2ccccc2[C@](Cc2ccccc2I)(C(=O)NCC(C)C)[C@@H]1c1ccc(CO)cc1` displayed a z-score of -0.921.

In turn, `C=C(CCCC)/C(=C/C[C@H](OC(=O)c1ccncc1)c1ccc(OCCO)cc1)c1cnc2ccccc2c1` had a z-score of -2.25.

As for `CCCC[C@H]1C[C@@H]1[C@@H]1N(C(C)=O)[C@H](c2cccc(OC)c2)CC12CC2`, the z-score was -0.103.

Take `O=C1O[C@H](Cc2ccccc2)[C@@H]2[C@H]3C=CCCC=C3CN2[C@H]1Cc1ccc(O)cc1`: the z-score is -1.7.

The compound `COCCOC(=O)N1C(=O)[C@@]2(c3cc(C#CCC(C(=O)OC)C(=O)OC)ccc31)[C@H](C(=O)Nc1nc3ccccc3s1)[C@H]1C(=O)O[C@H](c3ccccc3)[C@H](c3ccccc3)N1[C@@H]2c1ccc(OCCO)cc1` gave a z-score of -2.03.

For `CCCCCCc1nc(Cc2cc(OC)c(OC)c(OC)c2)cc2c1[Si](C(C)C)(C(C)C)O[C@H]2c1ccccc1`, the z-score is -2.41.

`COC(=O)c1cccc([C@H]2OC(=CC(=O)OC(C)C)C[C@@H](c3cccc(C(=O)OC)c3)O2)c1` came in with a z-score of -2.51.

`C=CC[C@]1(C(=O)NCC(O)CO)COC(c2ccc(OCCCO)cc2)=N1` (some centres undefined) registered a z-score of 0.412.

`COC(=O)[C@@]1(Cc2ccccc2)[C@H]2c3cc(C(=O)N(C)C)n(Cc4ccc(C(F)(F)F)nc4)c3C[C@H]2CN1C(=O)c1ccccc1` yielded a z-score of -1.3.

In turn, `CCCNC(=O)[C@@]1(c2ccc([N+](=O)[O-])cc2)CC(=O)N(C(C)C)[C@@H]1c1ccc(CO)cc1` gave a z-score of 0.0828.

Compound `C[C@@H]1NC(=O)C([C@@H](C)OCc2ccccc2)NC(=O)[C@@]23C(=O)N[C@@H](Cc4ccccc4)C2[C@H](C)[C@@]2(C)O[C@H]2C3/C=C/C/C=C\CNC1=O` (some centres undefined) returned a z-score of -0.914.

Regarding `CCOC(=O)C1=C[C@@H](C(C)(C)C)N(S(=O)(=O)c2ccc(C)cc2)[C@H]1c1ccc(C#N)cc1`, the z-score was -2.04.

Source of the values: PubChem BioAssay.
